CHO-K1 Ca antag – M1 antagonist counterscreen hit in parental CHO-K1 cells. inhibition, % at 3 µM. 360,000 compounds, 0.6% hits. ATP-induced calcium, Fluo-8 fluorescence;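 active = inhibition above a per-plate cutoff, the plate's mean sample inhibition plus 3 SD, cut at about 24% in these data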;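 note: 0% = DMSO plus EC80 ATP and 100% = DMSO alone without ATP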
M1 antag – human CHRM1 antagonism; inhibition, % at 3 µM; P11229; AID 588852; 360,000 compounds, 1.3% hits; CHO-K1 hM1, Fluo-8 calcium fluorescence, ACh EC80 antagonist;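 active = percent inhibition above its own plate's cutoff, namely the mean of that plate's compound wells plus 3 SD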;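 note: peak over basal fluorescence ratio during 140 s after agonist addition; 0% = ACh EC80 plus DMSO and 100% = DMSO alone without agonist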
Target sequence (P11229 whole entry, looked up): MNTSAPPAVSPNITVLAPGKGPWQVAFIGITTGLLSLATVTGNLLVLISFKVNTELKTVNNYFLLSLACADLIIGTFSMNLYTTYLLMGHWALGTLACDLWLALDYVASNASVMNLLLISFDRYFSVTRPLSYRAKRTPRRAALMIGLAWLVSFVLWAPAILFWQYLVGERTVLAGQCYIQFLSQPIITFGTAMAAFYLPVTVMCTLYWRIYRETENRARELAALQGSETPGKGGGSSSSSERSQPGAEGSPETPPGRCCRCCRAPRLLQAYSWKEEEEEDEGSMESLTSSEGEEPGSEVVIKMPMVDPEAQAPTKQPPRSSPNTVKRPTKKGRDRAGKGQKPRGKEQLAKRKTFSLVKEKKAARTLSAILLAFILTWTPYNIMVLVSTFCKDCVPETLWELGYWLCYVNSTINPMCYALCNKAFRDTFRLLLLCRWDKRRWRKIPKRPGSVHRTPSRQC
M1 PAM parental – nonselective activator or artifact in parental CHO-K1 calcium assay. ATP EC20, Fluo-8 calcium fluorescence; 0% at ATP EC20, 100% at ATP max. activation, % at 3 µM. 360,000 compounds, 0.02% hits;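 active = activation above the run cutoff, the mean activation of all test compounds plus 3 SD, cut at about 40% in these data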;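 note: peak over basal fluorescence ratio in a 140 s read after ATP addition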
M1 ag parental – nonselective activator or artifact in parental CHO-K1 cells. Fluo-8 calcium fluorescence; scaled to maximal ATP response, vehicle zero. activation, % at 3 µM. 360,000 compounds, 0.48% hits. AID 602248; in the data active = activation above about 15%;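 note: untransfected CHO-K1 host cells lacking M1 receptor as counterscreen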
M1 PAM – potentiates human M1 receptor response to acetylcholine; P11229; CHO-K1 hM1, Fluo-8 calcium fluorescence, ACh EC20; 0% = ACh EC20, 100% = maximal ACh; activation, % at 3 µM; 360,000 compounds, 0.088% hits; in the data active = activation above about 19%, passing the limit was not always enough
M1 ag – agonists of human M1 muscarinic receptor; P11229; CHO-K1 hM1, Fluo-8 calcium fluorescence, agonist mode; 0% DMSO, 100% acetylcholine EC100; activation, % at 3 µM; 360,000 compounds, 0.33% hits;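 active = activation above the run's mean compound activation plus 3 SD, cut at about 16% in these data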;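 note: peak over basal fluorescence ratio within a 140 s kinetic read after compound addition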
Numbers without * were called inactive; ! = not confirmed by another sample. Most compounds without a hit are left out; they make up all but 2.3% or so of the library.

SMILES | CHO-K1 Ca antag | M1 antag | M1 PAM parental | M1 ag parental | M1 PAM | M1 ag
Cc1cc(O)c2c(c1)CC1C3CCC4CC(=O)CCC4(C)C3CC(=O)C21C (stereo unspecified) | -17 | -5 | 20 | 0 | -2 | -2
OC1(C#CCCN2CCCCC2)c2ccccc2-c2ccccc21 | -6 | 99* | -2 | 5 | -27 | -8
COc1ccc(C(=O)NCc2ncccc2C)cc1OC1CCN(C(C)=O)CC1 | -11 | -11 | 9 | 1 | 10 | -2
CCSc1ncc(Cl)c(C(=O)Nc2ccc(S(=O)(=O)Nc3onc(C)c3C)cc2)n1 | 6 | -10 | -9 | 0 | 22* | 4
O=C(NCC1CCCO1)c1ccc2c(c1)N(Cc1ccccc1)C(=O)CS2 (stereo unspecified) | -3 | 45* | -7 | 1 | -21 | -5
CCOC(=O)C1CCCN(CC(=O)NC2CC2)C1 (stereo unspecified) | -3 | -12 | 10 | 0 | 9 | 25*
COCCCNc1nc(N)c([N+](=O)[O-])c(Nc2ccccc2OC)n1 | 5 | -18 | 11 | 20* | 10 | 11
COc1cccc(N2CCN(c3ncnc4c3[nH]c3ccc(F)cc34)CC2C)c1 (stereo unspecified) | 55* | 83* | -4 | 11 | -21 | 7
O=C(C[n+]1ccc(Cc2ccccc2)cc1)Nc1ccc([N+](=O)[O-])cc1Cl | -21 | 86* | 24 | 0 | -22 | -6
CN(Cc1ccccc1)S(=O)(=O)c1ccc(Cl)c(C(=O)O)c1 | -8 | -5 | 17 | 1 | 5 | -2
CC(C)(C)OC(=O)N(CC1CCNCC1)C(=O)c1[nH]c(C(F)(F)F)nc1-c1ccccc1 | -11 | -16 | 11 | 0 | 2 | -6
COCCNC(=O)C(c1ccc(C)o1)N(Cc1ccc(OC)cc1)C(=O)Cn1nnc2ccccc21 (stereo unspecified) | 9 | -29 | 10 | 9 | 0 | 23*
O=C(CN1CCN(Cc2ccccc2)CC1)NNC(=O)c1ccccc1 | -14 | -9 | -7 | 0 | 10 | -7
Cc1ccc(S(=O)(=O)Nc2c(C)cc(C)nc2Cl)cc1 | -8 | -6 | 16 | 2 | 4 | -4
COc1ccc(Cc2nnc(NC(=O)CSc3ccc(C)cc3)s2)cc1OC | -22 | -7 | 42* | 49* | 15 | 61*
COc1ccc(S(=O)(=O)N(C)c2ccc(C(=O)N3CCC(C(N)=O)CC3)cc2)cc1OC | 25* | 5 | -11 | -1 | -10 | -3
CN1C(=S)N(c2cccnc2)C(=O)/C1=C\c1ccc(C(C)(C)C)cc1 | -1 | 8 | 11 | 15 | 2 | -1
CC(=O)NNC(=S)NC(=O)C(c1ccccc1)c1ccccc1 | -1 | 0 | 11 | 4 | -5 | 1
CCN1/C(=C/c2ccc3cc(C)ccc3[n+]2CC)Sc2ccccc21 | 58* | 66* | -8 | 36* | -19 | 47*
Cc1cc(C(=O)COC(=O)c2n[nH]c3ccccc23)c(C)n1C | -10 | -13 | 27 | 2 | 9 | -2
Cc1ccc(OCc2cc(C(=O)N3CCC(Oc4cccnc4)CC3)no2)cc1C | 25* | 26 | -1 | 16* | -21 | -6
COc1ccc(C(Cl)=C(C=O)c2ccc(OC)c(OC)c2)cc1OC | -2 | -1 | 13 | 0 | 20 | 18*
O=C(CN1CCN(CC(=O)Nc2cccc(F)c2)CC1)Nc1ccc(-c2ccccc2)cc1 | -7 | -6 | 11 | 1 | 6 | -6
COc1ccc(CNC(=O)COC(=O)CN2C(=O)C3CC=CCC3C2=O)cc1 (stereo unspecified) | 2 | -24 | -5 | 0 | 26* | 3
C=CCN(CC=C)S(=O)(=O)c1ccc2nc(NC(=O)C(C)C)sc2c1 | -14 | -5 | 43* | 33* | -6 | 24*
SMILES | CHO-K1 Ca antag | M1 antag | M1 PAM parental | M1 ag parental | M1 PAM | M1 ag
Cc1onc(-c2ccccc2)c1C(=O)NC(=S)NNC(=O)c1ccccc1O | 13 | 16 | -13 | 77* | -21 | 74*
O=C(Nc1cccc(CNCCc2c[nH]c3ccccc23)c1)c1ccccc1Cl | 3 | -2 | 4 | 27* | 1 | -3
CCC1=NN(C(=O)c2ccc(Cl)cc2)C(O)(c2ccc(C)cc2)C1 (stereo unspecified) | -2 | -7 | 4 | 0 | 9 | -2
COCC(=O)N1CCC(Oc2ccc(C(=O)NC(C)c3nc(C)sc3C)cc2)CC1 (stereo unspecified) | -13 | -8 | 19 | 0 | 7 | -9
CCOc1ccc(Nc2nc(N(C)c3ccccc3)nc(N)c2[N+](=O)[O-])cc1 | 8 | 17 | -4 | 6 | -5 | -3
Cc1ccc(NC(=O)CN2C(=O)S/C(=C\c3cc(C)n(C)c3C)C2=O)cc1 | -2 | 41* | -8 | 4 | -24 | -4
COc1cc(NC(=S)NCCC(c2ccccc2)c2ccccc2)c(OC)cc1Cl | 2 | 6 | 0 | 0 | -5 | -6
CCOC(=O)C1CCCN(C(=S)Nc2ccc(OC)cc2)C1 (stereo unspecified) | 0 | 58* | 13 | 10 | -17 | 57*
COCCCNc1nc(N)c([N+](=O)[O-])c(NCc2ccccc2)n1 | -19 | 3 | 9 | 4 | -3 | 2
CCOc1cc(-c2nc3ccccn3c2NCC2CCCO2)ccc1O (stereo unspecified) | 15 | 24* | 7 | 5 | -13 | 2
Cc1c(/C=N/NC(=O)c2sc3ccccc3c2Cl)cnn1C | 26* | -7 | 3 | 0 | 6 | -1
COc1c(C)cc(C(=O)C2CCCN(Cc3cccc4nccnc34)C2)cc1C (stereo unspecified) | -8 | 42* | 4 | 1 | -29 | -12
CCOC(=O)c1ccc(NC(=S)N2CCC(C(N)=O)CC2)cc1 | -7 | 8 | 18 | 1 | -10 | -10
O=C(COC(=O)c1cccc(S(=O)(=O)Nc2ccc(F)cc2)c1)NCCN1C(=O)CSC1=O | 13 | 14 | -18 | 0 | -4 | -3
CC1Cc2cc(-c3csc(NC(=O)Cc4cccs4)n3)ccc2N1S(C)(=O)=O (stereo unspecified) | 9 | 26* | 9 | 11 | -12 | 1
N=c1c2c(n(Cc3ccc(Cl)c(Cl)c3)c3c1CCC3)CCCC2 | -4 | 20 | 22 | 1 | -16 | -4
CS(=O)(=O)N1CCN(c2ccccc2NC(=O)c2ccco2)CC1 | -12 | -28 | 13 | 1 | 2 | 2
O=C(CSc1nnc(NC(=O)C2CC2)s1)Nc1ccc(F)cc1F | -10 | -6 | 0 | 1 | 4 | -2
O=S(=O)(NC1CCCCC1)c1ccc(N2CCOCC2)nc1 | -4 | -5 | 20 | 19* | 8 | -1
CCN(C(=O)COC(=O)c1ccc(S(=O)(=O)N2CCCc3ccccc32)cc1)C1CCS(=O)(=O)C1 (stereo unspecified) | -8 | 72* | 12 | 0 | -32 | -14
CCc1c(C(=O)O)[nH]c2ccc(Br)cc12 | -5 | -15 | 11 | 2 | 3 | -4
